This is a sample that favours compounds with a hit; in the whole collection about 31% have one here.
CYP2C9 activ: CYP2C9 (human) activation; activation factor at 5 µM; AID 1024; 1.4% of 96,000 active; P11712; recombinant CYP2C9, luciferin-H conversion, luminescence; active compounds read high; factor 1 = untreated enzyme, 0 = blocked;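 active = activation factor of 2 or more for CYP2C9 at a 5 µM dose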;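 note: 0 = sulfaphenazole-blocked wells and 1 = vehicle-only wells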
Target sequence (P11712 whole entry, looked up): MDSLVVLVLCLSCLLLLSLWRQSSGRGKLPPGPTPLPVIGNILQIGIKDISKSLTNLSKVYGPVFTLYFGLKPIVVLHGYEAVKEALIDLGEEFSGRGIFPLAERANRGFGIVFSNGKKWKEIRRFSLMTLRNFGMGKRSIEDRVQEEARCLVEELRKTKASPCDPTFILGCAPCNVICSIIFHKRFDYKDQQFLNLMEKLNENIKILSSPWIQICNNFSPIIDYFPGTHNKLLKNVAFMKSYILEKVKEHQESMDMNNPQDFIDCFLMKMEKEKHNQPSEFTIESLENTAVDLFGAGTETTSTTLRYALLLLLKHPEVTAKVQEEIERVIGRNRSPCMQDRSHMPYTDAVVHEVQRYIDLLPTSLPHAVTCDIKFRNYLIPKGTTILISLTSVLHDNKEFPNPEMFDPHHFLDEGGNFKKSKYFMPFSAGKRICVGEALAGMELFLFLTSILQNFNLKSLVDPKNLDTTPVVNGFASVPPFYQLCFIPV
CYP2C9 inhib: inhibitors of human CYP2C9. 20% of 96,000 active. inhibition, % at 5 µM. P11712. CYP2C9 Supersomes, luciferin-H conversion, luminescence;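 active = blocking of liver enzyme CYP2C9 beyond about 50% at 5 µM, limit read from the data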
PLAP activator: activators of human placental alkaline phosphatase; P05187; 1.2% of 96,000 active; AID 696; purified PLAP enzyme, luminescent substrate read-out; active compounds read high; activation fold at 20 µM; in the data active = activation fold above about 2
CYP2C19 inhib: inhibitors of human CYP2C19. P33261. CYP2C19 Supersomes, luciferin-H EGE luminescence, 30 min. inhibition, % at 5 µM. 21% of 96,000 active. AID 778;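 active = CYP2C19 inhibition above a set limit at 5 µM in the primary screen, cut at about 50% in these data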;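 note: plate controls were negative control wells for no effect and 2.5 mM tranylcypromine positive control for full effect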
CYP2C19 act: cytochrome P450 2C19 (human) activation | P33261 | recombinant CYP2C19, luciferin-H EGE luminescence; active compounds read high; 0 = fully inhibited enzyme, 1 = untreated enzyme | activation factor at 5 µM | 96,000 tested, under 10 active | AID 1025;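 active = activation factor of at least 2 at 5 µM in the primary screen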;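 note: 0 = wells with 2.5 mM tranylcypromine and 1 = vehicle-only wells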
An asterisk follows results filed as active.

SMILES | CYP2C9 activ | CYP2C9 inhib | PLAP activator | CYP2C19 inhib | CYP2C19 act
Cc1ccc(C)c2[nH]c(=O)c(C(c3nnnn3Cc3ccco3)N3CCc4ccccc4C3)cc12 (centres undefined) | 0.2 | 81* | 1.6 | 95* | 0
O=C(NCc1ccc(Cl)cc1)c1noc2c1CCCCC2 | 0.6 | 44 | 0.9 | 20 | 0.8
CCCOc1ccc(N2C(=O)CC(N(C(=O)c3ccco3)c3ccc(OCCC)cc3)C2=O)cc1 (centres undefined) | 0.8 | 17 | 1 | 1 | 1
CC1Cc2cc(/C(O)=C3/C(=O)C(=O)N(CC4CCCO4)C3c3ccco3)ccc2O1 (centres undefined) | 1.1 | -10 | 1.1 | -19 | 1.2
O=C(Nc1cccc(Br)c1)c1ccn[nH]1 | 1.1 | -6 | 1.3 | 16 | 0.8
C=CCn1c(C#N)c(N)sc1=N | 1 | 2 | 1.1 | -7 | 1.1
CCC(C)NC(=O)COc1ccc(Br)c(C)c1 (centres undefined) | 0.8 | 22 | 1.1 | 27 | 0.7
Cc1cc(C(=O)CN2C(=O)NC3(CCCc4ccccc43)C2=O)c(C)n1Cc1ccccc1 (centres undefined) | 0.3 | 71* | 1.5 | 56* | 0.4
CC(C)N1C(=O)CCC1C(=O)N1CCCc2ccccc21 (centres undefined) | 0.8 | 16 | 1 | 1 | 1
COc1ccccc1-n1c(C)cc(SC)c(C(C)=O)c1=S | 0.6 | 36 | 0.8 | 48 | 0.5
Cc1occc1C(=O)NCc1ccc2c(c1)OCO2 | 0.7 | 26 | 0.9 | 88* | 0.1
CCC(C)NC(=O)C1CCCN(C(=O)Nc2ccc(F)cc2)C1 (centres undefined) | 1 | 1 | 1 | 16 | 0.8
COc1ccc2c(c1)c(C(O)CN1CCC3(CC1)OCCO3)c(C)n2C (centres undefined) | 0.9 | 7 | 1.3 | 26 | 0.7
COc1ccc(OCC(=O)N2CCN(c3nnc(-c4ccccc4)c4ccccc34)CC2)cc1 | 0.6 | 43 | 1.5 | 50* | 0.5
COCc1cc(C)nc(OCC(=O)N/N=C\c2cc(C)n(-c3cccc(C(F)(F)F)c3)c2C)c1C#N | 0.3 | 65* | 1.7 | 34 | 0.7
O=C(Nc1ccccc1Cl)N1CCN(c2ccc3nnc(-c4ccc(F)cc4)n3n2)CC1 | 0.3 | 66* | 1.3 | 31 | 0.7
CC(C)NS(=O)(=O)c1ccc(OCC(=O)NCCC2=CCCCC2)cc1 | 0.8 | 21 | 0.8 | 56* | 0.4
CC(C)OC(=O)CSc1nnnn1-c1ccc2c(c1)OCCO2 | 1.2 | -22 | 0.9 | 75* | 0.3
Cc1ccc(S(=O)(=O)c2c(C)cc(C)nc2Cl)cc1 | 1.7 | -70 | 1.4 | 94* | 0.1
Cn1c(SCC(=O)NCC2CCCO2)nnc1-c1c[nH]c2ccccc12 (centres undefined) | 1 | -1 | 1 | 11 | 0.9
Cc1cc(Nc2ccc(F)c(Cl)c2)n2ncnc2n1 | 1.1 | -6 | 0.8 | -27 | 1.3
CCOC(=O)c1ccc(CC(=O)c2oc3cc(O)ccc3c2C)o1 | 0.3 | 66* | 1.2 | 28 | 0.7
CCCC(=O)Nc1cccc(-c2nc3cc(C)c(C)cc3o2)c1 | 1.2 | -17 | 0.8 | 6 | 0.9
O=C(CSc1nncs1)NCc1ccc2c(c1)OCO2 | 0.9 | 14 | 0.8 | 59* | 0.4
CC(=O)Nc1ccc2c(c1)C(=O)c1ccccc1C2=O | 0.4 | 63* | 0.8 | 30 | 0.7
SMILES | CYP2C9 activ | CYP2C9 inhib | PLAP activator | CYP2C19 inhib | CYP2C19 act
CCOC(=O)N1CCN(C(=O)CN(c2cc(Cl)ccc2OC)S(=O)(=O)c2ccccc2)CC1 | 0.4 | 65* | 1.7 | 24 | 0.8
CC(C)(C)C(=O)Nc1ccc(N2CCCC2)cc1 | 0.9 | 8 | 1 | 0 | 1
CC1(C)N([O-])C2=C(c3ccccc3C2=O)[N+](=O)C1(C)C | 0.8 | 16 | 0.8 | 44 | 0.6
Cc1ccccc1-c1ccc(=O)n(CC(=O)Nc2ccc(N3CCOCC3)cc2)n1 | 0.9 | 12 | 1.5 | 10 | 0.9
CCCCn1ccc(=O)c2c(C(F)(F)F)nccc21 | 1.1 | -6 | 0.8 | -8 | 1.1
CCOc1ccc(S(=O)(=O)N(C)c2ccc(OCC(=O)N3CCOCC3)cc2)cc1 | 0.3 | 74* | 1.7 | 25 | 0.7
COc1ccc(N(CC(=O)N2CCCCC2)S(=O)(=O)c2ccccc2)c(OC)c1 | 0.5 | 49 | 1.4 | 53* | 0.5
CCC(=O)Nc1ccc(/C(C)=N\NS(=O)(=O)c2ccc(C)cc2)cc1 | 0.4 | 61* | 1.1 | 16 | 0.8
Cc1nc2c(C(=O)N3CCCCC3)cnn2c(C)c1Cc1ccccc1F | 0.9 | 10 | 1.4 | 79* | 0.2
COc1ccc(-c2nn(C)c3sc(C(=O)N4CCOCC4)cc23)cc1OC | 0.9 | 8 | 1 | 18 | 0.8
Cc1ccc2c(NC(=O)C3CC3)c(C)ccc2n1 | 1.1 | -14 | 0.9 | -8 | 1.1
Cc1ccc(Nc2cc(=O)[nH]c(=O)[nH]2)c(C)c1 | 1.1 | -13 | 1.1 | 1 | 1
CCC(C)(C)NC(=O)c1ccc(S(=O)(=O)N(C)c2ccccc2OC)cc1 | 0.4 | 65* | 1.2 | 15 | 0.8
CC1/C(=N/O)CC(c2ccccc2)NC1c1ccccc1 (centres undefined) | 0.5 | 51* | 0.8 | 70* | 0.3
CCOC(=O)c1sc(NC(=O)CSc2nc(C)cc(-c3ccccc3)n2)c(C#N)c1C | 0.5 | 46 | 1.4 | 10 | 0.9
Cc1ccc(CSCC(=O)N2CCOCC2)cc1 | 1.2 | -15 | 0.9 | 75* | 0.3
COC(=O)c1noc(-c2ccc(OC)cc2)n1 | 1 | -3 | 0.9 | 2 | 1
CCOC(=O)c1[nH]c(COC(=O)CCCOc2ccccc2)c(C(=O)OCC)c1C | 0.2 | 80* | 1.4 | 45 | 0.6
N#Cc1c(NC(=O)CSc2nc(N)cc(=O)[nH]2)sc2c1CCCCCC2 | 0.7 | 30 | 1 | 58* | 0.4
CCOC(=O)c1ccc(-c2c(C(=O)OCC)oc3cc(O)c(CC)cc3c2=O)o1 | 0 | 97* | 1.3 | 68* | 0.3
O=C(NC1CC2CCCC(C1)N2S(=O)(=O)c1ccccc1)c1ccco1 (centres undefined) | 0.7 | 35 | 0.8 | 36 | 0.6
COc1ccc(C2C(C(=O)Nc3cc(C)on3)c3ccccc3C(=O)N2C)cc1OC (centres undefined) | 0.8 | 19 | 1.1 | 4 | 1
CC1Cc2ccccc2N1Cc1nc2scc(-c3cccs3)c2c(=O)[nH]1 (centres undefined) | 0 | 95* | 1 | 75* | 0.3
Cc1ccc(-c2nnc(Nc3ccc4c(c3)nc(C)n4C)c3ccccc23)cc1 | 1 | -4 | 1.3 | 11 | 0.9
Cc1onc(-c2ccccc2)c1C(=O)NCc1ccccn1 | 0.9 | 8 | 1.1 | 27 | 0.7
SMILES | CYP2C9 activ | CYP2C9 inhib | PLAP activator | CYP2C19 inhib | CYP2C19 act
O=C1/C(=C/c2ccc([N+](=O)[O-])cc2)C=C(c2ccccc2)N1c1ccc(O)cc1 | 1 | -4 | 1.2 | 4 | 1
COc1ccc(S(=O)(=O)N2CCC(C(=O)N3CCCCCC3)CC2)cc1 | 2.5* | -152 | 1.8 | 85* | 0.2
CCNC(=O)N1CCOCC1 | 1 | 5 | 0.9 | 0 | 1
O=C(c1cc(-c2ccccc2)on1)N1CCCC1 | 1.2 | -22 | 0.9 | 11 | 0.9
O=[N+]([O-])c1ccc(NCCNc2ccc(Cl)nn2)cc1 | 0.8 | 18 | 0.6 | 22 | 0.8
Cc1cc(C)c(C#N)c(SCC(=O)c2cccs2)n1 | 0.4 | 62* | 0.9 | 96* | 0

Screening results: PubChem BioAssay, Sanford-Burnham Center for Chemical Genomics
